From PubChem
Shown are actives, neighbours in structure and some others; about 1.8% of the full set was active somewhere.
GSTO1 inh: inhibitors of recombinant GSTO1, primary screen, counter-screen for RBBP9 inhibitor project, biochemical, fluorescence polarization. Glutathione S-transferase omega-1 (Homo sapiens), P78417. activity-based probe fluorescence polarization. inhibition, % at 5.96 µM. 1.1% of 300,000 active;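 active means inhibition above the campaign mean inhibition plus 3 SD, cut at about 35% in these data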;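 further: 0% = GSTO1-1 with DMSO and 100% = wells lacking GSTO1-1 enzyme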
LYPLA1 counter: LYPLA1 inhibitors, primary screen, counter-screen for PME1 inhibitor project, biochemical, fluorescence polarization, FP-Rh probe ABPP. Acyl-protein thioesterase 1 (Homo sapiens), O75608. recombinant LYPLA1. inhibition, % at 5.9 µM. 0.16% of 320,000 active;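 active means inhibition above the mean of all tested compounds plus 3 SD, set per campaign, cut at about 14% in these data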;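 further: inhibitors block serine hydrolase probe labeling of LYPLA1 so polarization falls; 0% = enzyme with DMSO and 100% = wells lacking LYPLA1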
Target sequence (O75608 whole entry, looked up): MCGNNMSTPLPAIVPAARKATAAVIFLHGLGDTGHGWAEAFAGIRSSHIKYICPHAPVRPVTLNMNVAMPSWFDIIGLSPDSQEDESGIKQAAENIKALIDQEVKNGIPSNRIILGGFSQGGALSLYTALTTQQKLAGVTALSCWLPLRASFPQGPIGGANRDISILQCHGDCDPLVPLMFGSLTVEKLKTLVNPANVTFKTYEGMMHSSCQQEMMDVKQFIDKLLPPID
PAD4 FP inh: human PAD4 inhibitors, primary screen, biochemical, fluorescence polarization, 1536-well format | 0.41% of 330,000 active | inhibition, % at 6.36 µM | recombinant PAD4, RCA probe fluorescence polarization;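 active means percent inhibition above a cutoff equal to the mean of all tested compounds plus 3 SD, cut at about 15% in these data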;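 further: 0% = PAD4 with RCA probe and DMSO and 100% = probe without PAD4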
PME-1 primary: PME-1 inhibitors via competitive probe labeling, primary screen, biochemical, fluorescence polarization, FP-Rh probe, HTS | Protein phosphatase methylesterase 1 (Homo sapiens), Q9Y570 | recombinant PME-1 | inhibition, % at 5.9 µM | 0.53% of 320,000 active | AID 2130, 2009;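 active means inhibition above the campaign mean of all compounds plus 3 SD, cut at about 26% in these data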;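 further: competitive labeling of PME-1 active site by serine hydrolase directed probe; 0% = PME-1 with DMSO and 100% = wells lacking PME-1 enzyme; inhibitors block probe labeling so polarization falls and inhibition rises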
Target sequence (Q9Y570 whole entry, looked up): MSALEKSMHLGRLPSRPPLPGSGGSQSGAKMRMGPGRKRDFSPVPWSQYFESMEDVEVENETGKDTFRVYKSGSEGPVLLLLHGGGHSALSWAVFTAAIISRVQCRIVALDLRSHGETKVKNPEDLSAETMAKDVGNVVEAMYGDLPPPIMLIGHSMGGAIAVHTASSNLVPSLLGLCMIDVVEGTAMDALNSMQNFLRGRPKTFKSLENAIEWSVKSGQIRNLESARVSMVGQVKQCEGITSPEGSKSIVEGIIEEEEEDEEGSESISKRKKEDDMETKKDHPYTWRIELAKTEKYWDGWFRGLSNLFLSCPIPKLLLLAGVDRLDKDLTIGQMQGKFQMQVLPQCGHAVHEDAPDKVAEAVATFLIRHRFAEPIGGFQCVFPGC
LYPLA2 inh: LYPLA2 inhibitors, primary screen, counter-screen for PME1 inhibitor project, biochemical, fluorescence polarization, FP-Rh probe ABPP. Acyl-protein thioesterase 2 (Homo sapiens), O95372. recombinant LYPLA2. inhibition, % at 5.9 µM. 0.38% of 320,000 active. AID 2177, 2009;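 active means inhibition above the screen-wide mean plus 3 SD, limit set per campaign, cut at about 26% in these data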;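 further: 0% = LYPLA2 with DMSO and 100% = wells lacking LYPLA2 enzyme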
Fam108B inh: mouse Fam108B serine hydrolase inhibitors, primary screen, counter-screen for RBBP9 inhibitor project, biochemical, fluorescence polarization | recombinant Fam108B, FP-Rh probe fluorescence polarization | inhibition, % at 9.51 µM | 0.33% of 300,000 active;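 active means inhibition above the screen mean inhibition plus 3 SD, computed separately per campaign, cut at about 18% in these data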;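 further: inhibitors lower polarization as less probe binds the enzyme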
LYPLA2 conf: LYPLA2 inhibitors, retest, confirmation, counter-screen for PME1 inhibitor project, biochemical, fluorescence polarization, FP-Rh probe ABPP | shares compounds with LYPLA2 inh | recombinant LYPLA2 | inhibition, % at 5.9 µM | 72% of 1,100 active | AID 2232, 2010;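 active means mean inhibition across replicates above the hit cutoff set in the primary screen, cut at about 26% in these data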;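 further: blocked labeling of the enzyme by serine hydrolase FP-Rh probe lowers polarization; 0% = enzyme with DMSO and 100% = wells lacking LYPLA2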
LYPLA2 gel ABPP: LYPLA2 inhibitors in proteome, late-stage follow-up, gel-based competitive ABPP, fluorescence, assay provider | shares compounds with LYPLA2 inh | rhLYPLA2 in mouse brain proteome, gel ABPP FP-Rh | inhibition, % at 20 µM | 30% of 150 active | AID 652029, 2013;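 active means inhibition of LYPLA2 enzyme probe labeling above about 50%, limit read from the data; inactive means inhibition below that limit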;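 further: loss of FP-Rh probe labeling of the LYPLA2 gel band measured as band density; 0% = DMSO only control band and 100% = blank gel background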
An asterisk follows results filed as active; x = no result shown.

SMILES	GSTO1 inh	LYPLA1 counter	PAD4 FP inh	PME-1 primary	LYPLA2 inh	Fam108B inh	LYPLA2 conf	others
O=C1c2cc(CO)cc(O)c2C(=O)c2c(O[C@@H]3OC(CO)[C@@H](O)[C@@H](O)[C@@H]3O)cccc21 (stereo not given in full)	7	3	1	2	6	0	x
CCOC(=O)N1CCC(NC(=O)c2cc3cc4cc(OC)ccc4nc3o2)CC1	-1	9	1	-6	35*	2	31*
O=C(c1cc(COc2ccc(F)cc2Cl)on1)N1CCC(OCc2cccnc2)CC1	5	1	-2	-5	32*	3	33*
CCCCCCC(=O)N1CCCC(c2nc(-c3cccc(OC)c3)no2)C1 (stereo not given)	2	12	5	9	27*	-3	23
CNc1nc(Sc2ccc(C)cc2)cc(C(F)(F)F)n1	0	2	0	0	7	-3	x
Fc1ccc(NC(=S)NCc2cccs2)cc1	7	-4	-4	0	-2	1	x
Cc1ccc(NC(=O)C2C3C=CC(O3)C2C(=O)O)c(C)c1 (stereo not given)	1	3	-1	-3	8	0	x
Cc1cc(Oc2cc(N)cc([N+](=O)[O-])c2)ccc1Cl	2	5	-2	11	42*	-1	39*
CC(=O)Nc1ccc(NC(=O)c2cccc3ccccc23)cc1	17	0	0	2	4	4	x
Cc1cccc(NC(=O)C2CCCN2S(=O)(=O)c2ccc(Cl)cc2)n1 (stereo not given)	3	2	-4	3	-1	2	x
CC(C)CCN1C(=O)c2ccc(C(=O)NCc3ccco3)cc2C1=O	1	7	7	3	28*	3	21
CCOC(=O)c1c(C)n(C)c2cc([N+](=O)[O-])c(O)c([N+](=O)[O-])c12	9	1	-4	0	-1	-4	x
N#Cc1nc(-c2ccco2)oc1N1CCN(c2ccccc2)CC1	0	6	1	1	26*	0	17
CC(C)C(NC(=O)c1ccc(Cl)cc1Cl)C(=O)N1CCN(S(=O)(=O)c2ccccc2)CC1 (stereo not given)	x	x	4	x	x	x	x
Cc1cc(C)cc(OCC(O)CN2CCC(CN3C(=O)c4cccc5cccc(c45)C3=O)CC2)c1 (stereo not given)	-3	9	-2	-1	46*	-2	49*
O=C(NCCNC(=O)c1ccccc1Cl)c1ccco1	1	8	2	2	8	-3	x
COc1ccccc1N1CCN(C(=S)Nc2ccc(S(=O)(=O)N3CCOCC3)cc2)CC1	-1	0	-3	-9	6	2	x
COc1ccc(NC(=O)c2cc(F)c(F)cc2Cl)cc1Cl	-9	3	3	2	28*	-1	20
O=C1Nc2ccc([N+](=O)[O-])cc2OC1CCN1CCN(Cc2ccc3c(c2)OCO3)CC1 (stereo not given)	-3	1	-2	9	72*	1	79*	LYPLA2 gel ABPP=61*
O=C(C1CCC(CNS(=O)(=O)c2cccs2)CC1)N1CCN(c2ccc(Cl)cc2)CC1 (stereo not given)	-1	1	-2	4	36*	1	34*
COC(=O)/C(C(C)=O)=C(\C=C\N(C)C)N(C)C	3	-3	0	3	1	2	x
Cc1ccc(/C=N/NC(=O)c2cccc(NC(=O)c3ccccc3Cl)c2)o1	2	-9	-5	-8	-17	-3	x
COc1ccc(N2CCN(C3CC(=O)N(Cc4ccccc4)C3=O)CC2)cc1 (stereo not given)	1	-3	-4	4	0	2	x
CCCOc1ccc(N2C(=O)CC(N3CCN(CCN=CC4C(=O)CC(C)(C)CC4=O)CC3)C2=O)cc1 (stereo not given)	0	5	-8	-2	7	0	x
Cc1ccc2nc(NCc3ccccc3)c(C=NCc3cccnc3)c(=O)n2c1	-11	1	-2	-1	12	0	x
SMILES	GSTO1 inh	LYPLA1 counter	PAD4 FP inh	PME-1 primary	LYPLA2 inh	Fam108B inh	LYPLA2 conf	others
CCCOc1ccc(/C=C/C(=O)N2CCOCC2)cc1	4	5	1	3	-1	0	x
COc1ccc(OC)c(-c2cc(C(=O)Nc3c(C)nn(Cc4ccccc4C)c3C)no2)c1	-4	11	-2	-5	64*	-7	55*	LYPLA2 gel ABPP=50*
CCCCCCCOc1ccc(OC(=O)c2ccncc2)cc1	5	3	-5	0	32*	2	49*
CCCn1c(C)cc(C(=O)COc2ccc(C)nc2[N+](=O)[O-])c1C	6	-4	1	0	30*	4	21
COc1ccc(N2CCN(C(=O)COc3ccc(S(=O)(=O)N4CCOCC4)cc3C)CC2)cc1	3	6	-5	-1	28*	2	30*
CCN=C1SC(C(=O)Nc2cccc(Br)c2)CC(=O)N1CC (stereo not given)	1	0	3	-2	26*	3	26*
Cc1ccc(C(=O)N2CCN(c3ccc(NC(=O)COc4ccccc4C)cc3)CC2)cc1	-1	2	-2	5	29*	-2	27*
O=C(Nc1cccs1)Nc1c(F)c(F)c(F)c(F)c1F	6	4	-1	7	29*	0	30*
COc1cc(/C=N\NC(=O)c2ccccc2F)ccc1Oc1ccc([N+](=O)[O-])cn1	4	-2	2	3	31*	0	23
O=C(CSc1ccccc1)N1CCCC(N2CCN(c3cccc(Cl)c3)CC2)C1 (stereo not given)	-9	9	-1	6	69*	-3	64*	LYPLA2 gel ABPP=48
COc1ccc(N2CCN(C(=O)CN(C)S(=O)(=O)c3cccs3)CC2)cc1	1	4	-1	-8	29*	0	36*
Cc1ccc(C)c(NC(=S)NNC(=O)c2csc(C(C)C)c2)c1	2	5	-1	0	5	4	x
Cc1[nH]c2ccccc2c1/C=N/NC(=O)c1ccccc1	2	0	2	1	7	-2	x
Cc1onc(-c2c(F)cccc2Cl)c1C(=O)Nc1cccc(S(=O)(=O)NC2=NCCC2)c1	-4	2	-1	4	8	0	x
